Values without a mark were called inactive. Records with an inconclusive call do not appear. Entries that show only a call come without a potency. The source made the active and inactive calls. Unless noted, calls come from the whole dose curve; as a rule, active = well fitted curve in the direction sought with a large enough effect in the repeat runs; inconclusive = weak or mixed curves; inactive = no such curve, though single readings can be large; an effect the other way counts as inactive or inconclusive.
Assays:
[1] = qHTS assay for small molecule agonists of the p53 signaling pathway (AID 651631; calls by dose curve; note: nearly all actives have a fitted effect of over 15% in size)
Method in brief: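 Read-out is beta-lactamase FRET fluorescence measured 2 h after substrate addition at room temperature, in HCT-116 cells with a p53 response element-driven reporter exposed to compounds for 16 h at 37 °C.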

[2] = qHTS assay for small molecules that induce genotoxicity in human embryonic kidney cells expressing luciferase-tagged ATAD5 (AID 651632); note: nearly all actives have a fitted effect of over 15% in size
Method in brief: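 HEK293T cells carrying luciferase-tagged ATAD5 were given compound or DMSO vehicle and incubated 16 hr at 37C, 5% CO2. Luciferase activity was read after 30 min at room temperature with Amplite; a rise signals genotoxic stress.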

[3] = qHTS assay for small molecule agonists of the p53 signaling pathway - cell viability (AID 651633; calls by dose curve;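 note: p53RE-bla HCT reporter cells with a stable beta-lactamase p53 reporter; series mostly up to about 83 µM; nearly all actives have a fitted effect of over 30% in size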)
Method in brief: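 p53RE-bla cells, seeded at 4,000 per well and rested 5 h at 37 C/5% CO2, received compounds in DMSO for 16 h at 37 C. CellTiter-Glo was then added, and luminescence was read after 30 min at room temperature to gauge cytotoxicity.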

[4] = qHTS assay for small molecules that induce genotoxicity in human embryonic kidney cells expressing luciferase-tagged ATAD5 - cell viability (AID 651634; calls by dose curve; note: nearly all actives have a fitted effect of over 25% in size; note: potency is the fitted concentration of half-maximal effect)
Method in brief: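 HEK293T cells carrying luciferase-tagged ATAD5, 2,000 cells/well, exposed to compound for 15.5 hr at 37C. Viability read as live-cell protease activity by CellTiter-Fluor fluorescence after 30 min at 37C.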

[5] = qHTS assay for small molecule disruptors of the mitochondrial membrane potential - cell viability (AID 720634; calls by dose curve;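 note: human HepG2 liver cancer cells; series mostly up to about 83 µM; nearly all actives have a fitted effect of over 20% in size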)
Method in brief: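 HepG2 cells, 2,000 per well, attached overnight, then treated 1 hr at 37 C, 5% CO2. Viability read as ATP by CellTiter-Glo luminescence after 30 min at room temperature. Read in the same wells as the m-MPI membrane-potential dye assay.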

[6] = qHTS assay to test for compound auto fluorescence at 590 nm (red) in HepG2 cells (AID 720674)
Method in brief: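 Rose Bengal sodium served as the red fluorophore standard. HepG2 monolayers (overnight attachment, MEM with 10% FBS) were exposed to test compounds for 1 hr at 37 C and read at Ex 540/Em 590 nm.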

[7] = qHTS assay to test for compound auto fluorescence at 535 nm (green) in HepG2 cells (AID 720675)
[8] = qHTS assay to test for compound auto fluorescence at 460 nm (blue) in HEK293 cells (AID 720678)
Method in brief: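 Measured: blue fluorescence (Ex 405/Em 460 nm) of compound-treated HEK293 cells, incubated overnight at 37C with 5% CO2 and scaled to triamterene equivalents.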

[9] = qHTS assay to test for compound auto fluorescence at 590 nm (red) in HEK293 cells (AID 720679)
Method in brief: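 Using HEK293 cells at 2,000 per well, the screen added 23 nL of each compound after cell attachment and incubated overnight (37C, 5% CO2). The plate reader then captured red-label fluorescence, Ex/Em 540/590nm.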

[10] = qHTS assay for small molecule disruptors of the mitochondrial membrane potential (AID 720635); note: potency is the fitted concentration of half-maximal effect
Method in brief: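 HepG2 cells (2,000/well) attached overnight at 37C, then took compound for 1 hr at 37C, 5% CO2. Mito-MPS dye was added for 30 min; fluorescence was read at 490/535 nm (monomers) and 540/590 nm (aggregates).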

Compound | outcome [1] | outcome [2] | outcome [3] | Potency [4] | outcome [5] | outcome [6] | outcome [7] | outcome [8] | outcome [9] | Potency [10] | fluorescence, relative to Rose Bengal [6] | fluorescence, % of fluorescein control [7] | fluorescence, % of fluorescent control [9]
CN(C)CCCNCCC#N | inactive | inactive | inactive | inactive | inactive | inactive | inactive | inactive |  |  |  |  | 
COc1ccc(OC)c(NC(=O)CC(C)=O)c1 | inactive | inactive | inactive | inactive | inactive | inactive | inactive | inactive | inactive |  |  |  | 
CC(C)c1ccccc1O | inactive | inactive | inactive | inactive | inactive | inactive | inactive | inactive | inactive |  |  |  | 
CC(C)SCc1ccco1 | inactive | inactive | inactive | inactive | inactive | inactive | inactive | inactive | inactive |  |  |  | 
CO[Si](CCCCl)(OC)OC | inactive | inactive | inactive | inactive | inactive | inactive | inactive |  | inactive | 60.2 µM (active) |  |  | 
CC(=O)Nc1ncc([N+](=O)[O-])s1 | inactive | inactive | inactive | inactive | inactive | inactive | inactive | inactive | inactive |  |  |  | 
O=C(COCCOCCOCC(=O)Nc1c(I)cc(I)c(C(=O)O)c1I)Nc1c(I)cc(I)c(C(=O)O)c1I | inactive | inactive | inactive | inactive | inactive | inactive | inactive | inactive | inactive | inactive |  |  | 
COC(=O)CCC(=O)O | inactive | inactive | inactive | inactive | inactive | inactive | inactive |  | inactive | inactive |  |  | 
OCCCCCCCl | inactive | inactive | inactive | inactive | inactive | inactive | inactive |  | inactive | inactive |  |  | 
C=COCCOCCOC=C | inactive | inactive | inactive | inactive | inactive | inactive | inactive | inactive | inactive | inactive |  |  | 
CC1CCC(C(C)(C)S)C(=O)C1 (configuration not stated) | inactive | inactive | inactive | inactive | inactive | inactive | inactive | inactive | inactive | inactive |  |  | 
CCOC(=O)CC#N | inactive | inactive | inactive | inactive | inactive | inactive | inactive |  | inactive | inactive |  |  | 
CC(C)CCO | inactive | inactive | inactive | inactive | inactive | inactive | inactive | inactive |  |  |  |  | 
OC(CCN1CCCCC1)(c1ccccc1)c1ccccc1 | inactive | inactive | inactive | inactive | inactive | inactive | inactive | inactive | inactive |  |  |  | 
CCNC(=O)/C=C/c1cccc(Br)c1 | inactive | inactive | inactive | inactive | inactive | inactive | inactive | inactive | inactive |  |  |  | 
COc1cc([N+](=O)[O-])ccc1N | inactive | inactive | inactive | 54.5 µM (active) | inactive | inactive | inactive |  | inactive | inactive |  |  | 
CC(C)COC(=O)CC(C(=O)OCC(C)C)S(=O)(=O)O (configuration not stated) | inactive | inactive | inactive | inactive | inactive | inactive | inactive | inactive | inactive |  |  |  | 
CN[C@@H]1[C@H](O)[C@H](NC)[C@H]2O[C@@]3(O)C(=O)C[C@@H](C)O[C@H]3O[C@@H]2[C@H]1O | inactive | inactive | inactive | inactive | inactive |  |  |  |  | inactive | -0.0467% [at 18.6 µM] | -0.162% [at 18.6 µM] | 0.0398% [at 18.6 µM]
CC(=O)OC(C)c1ccccc1 (configuration not stated) | inactive | inactive | inactive | inactive | inactive | inactive | inactive | inactive | inactive | inactive |  |  | 
Cc1cccc(C(=O)O)c1[N+](=O)[O-] | inactive | inactive | inactive | inactive | inactive | inactive | inactive | inactive |  |  |  |  | 
C=CCOCC(CO)(COCC=C)COCC=C | inactive | inactive | inactive | inactive | inactive | inactive | inactive |  | inactive | inactive |  |  | 
C/C=C(\C)C(=O)OCC/C=C\CC | inactive | inactive | inactive | inactive |  | inactive | inactive |  | inactive | inactive |  |  | 
Cc1cc(O)c2c(c1)C(=O)c1cccc(O)c1C2=O | inactive | inactive | inactive | inactive |  | inactive | inactive | inactive | inactive | 11.9 µM (active) |  |  | 
C=C(C)C(=O)OC1CC(C)CC(C)(C)C1 (configuration not stated) | inactive | inactive | inactive | inactive | inactive | inactive | inactive | inactive | inactive |  |  |  | 
CCCOC(=O)CCCCC(=O)OCCC | inactive | inactive | inactive | inactive | inactive | inactive | inactive | inactive | inactive |  |  |  | 
CCCCCC(=O)OCC | inactive | inactive | inactive | inactive |  | inactive | inactive | inactive |  |  |  |  | 
